# Reference: PubChem BioAssay
# “And” between values parts separate entries of the source, which are not always exact repeats. Identical values can stand only once. The source made the active and inactive calls.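 Rule for the calls, unless noted: active = compounds whose cell count with miR-34 switched on is under 0.7 times the count with it off; inactive = the rest.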
# Legend:
# [1] = sensitizers of A549 cells to miR-34 induction, primary screen, imaging, A549 dox-inducible miR-34, nuclei and caspase counts (AID 1347080); conditions: A549 miR-34 inducible, Hoechst nuclei count, 48 h
# [2] = survival rescue of mitochondrial mutant cells in low glucose, primary screen, MELAS cybrids, Rieske KO mouse fibroblasts, CellTiter-Glo (AID 1508586;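 active = mean z-score across replicates of 1.96 or higher in either the MELAS or the Rieske mutant cell line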;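 note: z relative to plate mean and SD of compound and empty wells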)
# [3] = stronger effect = lower value, cell number ratio, induced over uninduced
# [4] = measured here: relative caspase fold change +Dox/-Dox
# [5] = measured here: total cells with miR-34 induction, stronger effect = lower value
# [6] = measured here: total cells without miR-34 induction
# [7] = MELAS cybrid survival, CellTiter-Glo 48 h, stronger effect = higher value
# [8] = Rieske KO mouse fibroblast survival, CellTiter-Glo 72 h
# Note: test concentration not given here.
Compound,"fold change [1, 3]","fold change [1, 4]","cell count [1, 5]","cell count [1, 6]","z-score [2, 7]","z-score [2, 8]"
CC(=O)O[C@]12COC1CC(O)[C@]1(C)C(=O)C(O)C3=C(C)C(OC(=O)C(O)C(NC(=O)OC(C)(C)C)c4ccccc4)C[C@](O)(C(OC(=O)c4ccccc4)C21)C3(C)C (stereo partly specified),1.04 (inactive),0.7,2320,2220,6.54 (active),-0.0789
O=C(O)c1ccc(N2C(=O)C(=Cc3ccc(-c4ccc([N+](=O)[O-])cc4)o3)C=C2c2ccccc2)cc1,0.852 (inactive),1.02,7620,8950,-0.417 (inactive),0.868
CCC(C)C(=O)OC1CC(C)C=C2C=CC(C)C(CCC3CC(O)CC(=O)O3)[C@H]21 (stereo partly specified),1.2 (inactive),0.613,3590,2990,-0.367 (inactive),-1.71
Cc1cc(Cn2cnc3c2CC(C(=O)O)N(C(=O)C(c2ccccc2)c2ccccc2)C3)ccc1N(C)C (stereo unspecified),0.92 (inactive),0.34,8010,8710,0.9 (inactive),-1.41
O=C1O[C@H](C(O)CO)C(O)C1O (stereo partly specified),0.859 (inactive),0.731,8460,9850,-0.207 (inactive),-0.154
NC(=O)c1noc(C(CCCC2CCCCC2)CC(=O)NO)n1 (stereo unspecified),0.791 (inactive),1.15,6790,8580,-0.42 (inactive),-1.85
O=C(COc1ccc(C(=O)c2ccccc2)cc1)NC1CCN(Cc2ccccc2)CC1,0.922 (inactive),0.78,6930,7520,-0.391 (inactive),-0.791
CC(C)(C)NS(=O)(=O)c1cncc(-c2cc(F)c3nc(N)nn3c2)c1,0.874 (inactive),1.55,8160,9340,-0.353 (inactive),-0.161
O=C1CCC[C@@H]2[C@@H]3CCC[N+]4([O-])CCC[C@H](CN12)[C@@H]34 (stereo partly specified),0.977 (inactive),0.789,9620,9840,-0.359 (inactive),0.579
CC(=O)NC1C(N=C(N)N)C=C(C(=O)O)O[C@H]1C(O)C(O)CO (stereo partly specified),0.903 (inactive),0.622,9700,10700,-0.333 (inactive),0.922
CC(C=CC1=C(C)CCCC1(C)C)=CC=CC(C)=CC(=O)O,0.957 (inactive) and 0.887 (inactive),0.963 and 0.861,6860 and 8040,7170 and 9070,-0.296 (inactive) and 0.176 (inactive),0.231 and 0.975
O=C(NC1CCN(CCCCC2(C(=O)NCC(F)(F)F)c3ccccc3-c3ccccc32)CC1)c1ccccc1-c1ccc(C(F)(F)F)cc1,1.05 (inactive),0.667,3960,3780,-0.492 (inactive),-0.827
O=C(Nc1ncc(SCCN2CCCC2)s1)[C@]1(c2ccc(S(=O)(=O)C3CC3)cc2)CC1C1CCCCC1 (stereo partly specified),0.954 (inactive),1.22,5020,5260,-0.306 (inactive),-0.0398
NC1(C(=O)NC(CCO)c2ccc(Cl)cc2)CCN(c2ncnc3[nH]ccc23)CC1 (stereo unspecified),1.01 (inactive),0.36,7310,7200,-0.334 (inactive),-0.0673
COC(=O)C1=COC(OC2OC(CO)C(O)C(O)C2O)[C@H]2C(CO)=CC[C@H]12 (stereo partly specified),0.942 (inactive),0.842,7570,8040,-0.247 (inactive),-0.0973
COC(=O)C1C(O)CC[C@H]2CN3CCc4c([nH]c5ccccc45)[C@@H]3C[C@H]12 (stereo partly specified),0.892 (inactive),0.762,8840,9910,-0.303 (inactive),0.721

Compound,"fold change [1, 3]","fold change [1, 4]","cell count [1, 5]","cell count [1, 6]","z-score [2, 7]","z-score [2, 8]"
CC(C)c1nc(CN(C)C(=O)NC(CCN2CCOCC2)C(=O)NC(CCC(Cc2ccccc2)NC(=O)OCc2cncs2)Cc2ccccc2)cs1 (stereo unspecified),0.977 (inactive),0.47,5730,5860,-0.312 (inactive),-0.261
C[C@]12CC[C@H]3c4ccc(OC(=O)c5ccccc5)cc4CC[C@H]3[C@@H]1CCC2O (stereo partly specified),0.921 (inactive),0.673,8340,9050,-0.15 (inactive),-0.151
N=c1ccn2c(n1)OC1C(O)C(CO)OC12 (stereo unspecified),1.07 (inactive),0.814,2350,2200,0.074 (inactive),0.000793
NC(=O)Nc1cc(-c2cccc(F)c2)sc1C(=O)NC1CCCNC1 (stereo unspecified),1.01 (inactive),0.785,866,858,-0.543 (inactive),-2.7
NS(=O)(=O)c1ccc(NC(=O)Nc2ccc(F)cc2)cc1,0.971 (inactive),0.438,8130,8360,-0.152 (inactive),-0.0443
CC(=O)O[C@@]1(C(C)=O)CC[C@H]2[C@@H]3CC(C)C4=CC(=O)CC[C@]4(C)[C@@H]3CC[C@@]21C (stereo partly specified),0.92 (inactive),0.806,7550,8200,-0.365 (inactive),-0.106
CC1=NN(c2ccc(C(=O)O)cc2)C(=O)C1=Cc1ccc(-c2cc(C)c(C)cc2[N+](=O)[O-])o1,0.902 (inactive),0.511,7310,8100,-0.321 (inactive),0.107
C=C[C@]1(C)CC(OC(=O)CSC(C)(C)CNC(=O)C(N)C(C)C)[C@@]2(C)C(C)CC[C@]3(CCC(=O)[C@H]32)C(C)C1O (stereo partly specified),0.851 (inactive),1.9,6360,7470,6.17 (active),2.78
CC1CC(=O)NN=C1c1ccc(NN=C(C#N)C#N)cc1 (stereo unspecified),0.851 (inactive),1.15,8280,9730,-0.305 (inactive),-0.733
Cc1cncc(CN2CCC(=C3c4ccc(Cl)cc4CCc4cccnc43)CC2)c1,1.04 (inactive),0.52,6230,6000,-0.369 (inactive),-0.161
Cc1ccc(CNc2ncnc3ccc(-c4ccc(CO)o4)cc23)o1,0.916 (inactive),0.52,7510,8210,-0.414 (inactive),0.153
CON=C(C(=O)N[C@@H]1C(=O)N2C(C(=O)O)=C(CSC(=O)c3ccco3)CS[C@H]12)c1csc(N)n1,0.943 (inactive),1.19,9660,10200,-0.295 (inactive),0.108
Cc1cc(C(C)Nc2ccccc2C(=O)O)c2nc(N3CCOCC3)cc(=O)n2c1 (stereo unspecified),0.956 (inactive),0.866,5770,6030,-0.296 (inactive),-0.288
COc1c(C)c2c(c(O)c1CC=C(C)CCC(=O)O)C(=O)OC2,1.08 (inactive),0.86,3150,2920,0.238 (inactive),0.269
CC(C)c1onc(-c2c(Cl)cccc2Cl)c1COc1ccc(C=Cc2cccc(C(=O)O)c2)c(Cl)c1,0.901 (inactive),1.37,7080,7860,0.359 (inactive),-0.609
